Compound activity (PubChem BioAssay)
Compounds with a hit are over-represented: about 12% of the library has one in this group of screens.
HP1b chromo inh – HTS for Inhibitors of HP1-beta Chromodomain Interactions with Methylated Histone Tails. Chromobox protein homolog 1 (Homo sapiens), P83916. 0.56% of 390,000 active. AID 540317, 2011. Potency, µM (doses to about 114 µM), for inactives: at the top dose activity change, negative = inhibition, actives largely listed as inhibitors. AlphaScreen HP1-beta / biotin-H3K9me3 peptide binding; note: nearly all actives have a fitted effect of over 70% in size
Target sequence (P83916 whole entry, looked up): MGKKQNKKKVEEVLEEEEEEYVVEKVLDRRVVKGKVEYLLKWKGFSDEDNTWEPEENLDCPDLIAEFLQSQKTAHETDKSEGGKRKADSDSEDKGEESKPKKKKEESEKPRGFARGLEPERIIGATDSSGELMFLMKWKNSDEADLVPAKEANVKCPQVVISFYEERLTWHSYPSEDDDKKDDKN
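AlphaScreen: HP1-beta (50 nM) preformed 30 min with biotin-H3(1-18)K9me3 peptide (50 nM) in PBS pH 7.4, 0.01% Tween-20. Compound added for 30 min at RT, then streptavidin donor/nickel chelate acceptor beads (10 ug/mL) for 30 min.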
BAZ2B block – qHTS Assay for Inhibitors of BAZ2B; AlphaScreen BAZ2B-H3K14Ac peptide displacement; Potency, µM (highest dose often 114 µM), for inactives: top-dose activity change, negative = inhibition, hits mostly inhibitors; 4.4% of 360,000 active; note: % is set by controls: 0 for no effect and ±100 for the full control effect; nearly all actives have a fitted effect of over 60% in size
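Multi-concentration screen (max 110 uM) measuring displacement of acetylated histone H3 peptide from BAZ2B by AlphaScreen, using 50 nM protein, 50 nM peptide and 10 ug/mL streptavidin donor plus Ni-chelate acceptor beads.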
Sfp inh – qHTS Assay for Inhibitors of Bacillus subtilis Sfp phosphopantetheinyl transferase (PPTase); Potency, µM, for the others: largest response in the series, negative = inhibition, most hits filed as inhibitors; 3.5% of 310,000 active; Biochemical Sfp PPTase activity, qHTS; 4'-phosphopantetheinyl transferase ffp (Bacillus subtilis), Q9F4F7;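 note: the enzyme is Sfp with the accession as filed and its product quenches rhodamine fluorescence; 0% = enzyme reaction without inhibitor and -100% = no enzyme wells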
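Buffer: 50 mM Hepes-Na pH 7.6, 10 mM MgCl2, 0.01% Nonidet P-40, 0.01% BSA. Enzyme 15 nM, pre-exposed to compound 15 min; substrates then added and fluorescence change tracked over 30 min.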
L3MBTL1 inh – qHTS Assay for the Inhibitors of L3MBTL1. Lethal(3)malignant brain tumor-like protein 1 (Homo sapiens), Q9Y468. AlphaScreen L3MBTL1–H3K9me1 peptide binding. Potency, µM (doses to about 57.1 µM), without a hit: at the highest dose activity, negative = inhibition, actives largely listed as inhibitors. 0.66% of 230,000 active. AID 485360, 2010; note: % is set by controls: 0 for no effect and ±100 for the full control effect; nearly all actives have a fitted effect of over 60% in size
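AlphaScreen proximity signal between nickel-chelate acceptor and streptavidin donor beads (final 10 ug/mL) reports binding of 50 nM L3MBTL1 to 75 nM biotin-H3 K9me1 peptide; complex incubated with compounds 30 min at room temperature; cefsulodin titration as control.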
JMJD2A Tudor – qHTS Assay for Inhibitors of JMJD2A-Tudor Domain; AlphaScreen JMJD2A-Tudor / H3K4me3 peptide binding; 4.4% of 390,000 active; AID 504339, 2011; Potency, µM (doses to about 114 µM), for inactives: top-dose activity change, negative = inhibition, hits mostly inhibitors; note: % is set by controls: 0 for no effect and ±100 for the full control effect; nearly all actives have a fitted effect of over 50% in size
G9a block – qHTS Assay for Inhibitors of Histone Lysine Methyltransferase G9a. Histone-lysine N-methyltransferase EHMT2 (Homo sapiens), Q96KQ7. Potency, µM (highest dose often 102 µM), for inactives: at the highest dose activity, negative = inhibition, usual class: inhibitors. G9a H3K9 monomethylation, AlphaScreen, 2 h. 8.8% of 350,000 active; note: % is set by controls: 0 for no effect and ±100 for the full control effect; nearly all actives have a fitted effect of over 75% in size
Target sequence (Q96KQ7 913-1193 limits assumed): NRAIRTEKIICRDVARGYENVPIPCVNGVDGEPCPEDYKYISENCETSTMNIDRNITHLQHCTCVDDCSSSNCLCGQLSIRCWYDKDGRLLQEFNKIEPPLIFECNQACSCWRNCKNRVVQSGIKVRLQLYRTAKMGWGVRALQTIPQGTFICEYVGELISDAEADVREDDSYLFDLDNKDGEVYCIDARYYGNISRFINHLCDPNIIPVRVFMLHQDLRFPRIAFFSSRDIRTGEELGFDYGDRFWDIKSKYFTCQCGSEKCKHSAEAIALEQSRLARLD
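AlphaScreen detection with an anti-monomethyl H3K9 antibody quantified product after a 2 h room-temperature reaction containing 500 nM biotinylated H3K9 peptide, 20 µM SAM and 20 nM enzyme, which had been preincubated 15 min with compound.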
* = called active by the depositor; ? = inconclusive; · = no result given; [ ] = dose if it differs, or a comment. Calls come from the whole dose curve; as a rule, active = well fitted curve in the direction sought with a large enough effect; inconclusive = small, poorly fitted or top-dose-only effect, or another doubt; inactive = no such curve, though single readings can be large; an effect the other way counts as inactive or inconclusive. Potency is the fitted concentration of half-maximal effect.

SMILES | HP1b chromo inh | BAZ2B block | Sfp inh | L3MBTL1 inh | JMJD2A Tudor | G9a block
O=C(O)c1cccc(OS(=O)(=O)c2cc(Br)ccc2Br)c1 | 24.5% | 8.9% | · | 4.7% | 0.7% | 4.5%[12.7 µM]
Cc1ccc(S(=O)(=O)N2CCN(Cc3ccco3)CC2)c(C)c1 | 25.2%[57 µM] | -23.5% | 7.4% | · | -19.2% | ·
CCCCc1ccc(N2C(=O)[C@@H]3C(CC(N)=O)NC4(C(=O)Nc5ccc(F)cc54)[C@@H]3C2=O)cc1 (some centres not stated) | 14.8% | 0.7% | -18.1% | · | -25.2% | 39.8µM*
CC1CCC2C(=O)N(c3ccc(C(=O)Oc4cccc5cccnc45)cc3)C(=O)C2C1 (configuration not stated) | 4.6% | 50.1µM* | 10µM* | ? | 56.2µM* | ?
CC(NC(=O)c1ccc(Cl)s1)C1CCCO1 (configuration not stated) | 9.7% | 5.9% | -13.2% | · | -19.7% | 11.4%[12.7 µM]
CC(=O)Nc1cccc(C(=O)OCC(=O)Nc2c(C)nn(-c3ccccc3)c2C)c1 | 15.5% | 11.7% | · | 7.0% | -16.7% | 39.8µM*
COc1cc(C(=O)NC(=S)Nc2ccc(N3CCCC3)cc2)cc(OC)c1OC | 10.2% | ? | ? | -10.2% | -31.5% | 31.6µM*
Cc1ccc(-c2cc(C(=O)Nc3ccccc3C)c3ccccc3n2)o1 | -23.4% | -4.4% | 8.91µM* | ? | 79.4µM* | 1.78µM*
Cc1n[nH]c(=O)nc1NCc1ccco1 | 14.8% | 2.3% | -18.6% | -1.8%[11.4 µM] | -6.2% | -31.5%[12.7 µM]
S=c1[nH]c2ccccc2n2cccc12 | 49.0% | -0.9% | 11.2% | 1.2% | 4.3% | -3.2%
COc1cc(CN2CCN(Cc3ccccc3C(F)(F)F)CC2)cc(OC)c1OC | 25.1µM* | 20µM* | -29.5% | · | 0.794µM* | -17.5%[2.33 µM]
Cc1ccc(N(Cc2ccccc2)C(=O)c2cc(S(=O)(=O)N3CCOCC3)ccc2C)cc1 | 11.2% | -6.9% | · | 0.4% | -25.5% | -10.7%[2.33 µM]
O=C(CSc1nc2ccsc2c(=O)n1Cc1ccccc1Cl)NCc1ccc(F)cc1 | 15.7% | 4.2% | · | · | -11.9% | 4.4%[59 µM]
Cc1nnc(SCC(=O)Nc2sc3c(c2C#N)CCCCC3)n1N | -13.0% | -23.2% | -17.5% | · | -13.8% | 14.1µM*
O=c1c2[nH]c3ccsc3c2cnn1Cc1ccccc1F | · | · | · | · | -2.7% | ·
Cc1cccc(C)c1N1CCN(C(=O)Nc2ccc3c(c2)OCCO3)CC1 | 22.0% | ? | 10.2% | -11.7% | 50.1µM* | -10.4%
COC(=O)c1cc(-c2ccc(C)o2)nc2ccccc12 | ? | ? | 11.2µM* | -16.3% | ? | ?
COc1ccc(/C=C2/SC(=O)N(CCC(=O)Nc3ccc(C)cc3)C2=O)cc1OC | · | -4.6% | ? | -2.9% | · | -23.7%
Cc1nn(-c2ccccc2)c(OC(=O)C(C)C)c1Sc1ccc(Cl)cc1 | 4.2% | -2.9% | · | · | -33.1% | 4.47µM*
O=C(CC1CCCCC1)NC1CCCC1 | 43.1% | 11.9% | -1.1% | · | 4.4% | 6.6%[2.33 µM]
COc1cc(C(=S)N2CCOCC2)cc(OC)c1OC(=O)c1ccccc1[N+](=O)[O-] | 5.0% | -28.1% | 7.5% | -3.4% | -32.4% | ?
Cc1cnc(CNc2ncncc2-c2ccc(C(=O)N(C)C)cc2)cn1 | · | · | -5.7% | · | · | ·
